# Screening results from PubChem BioAssay.
# DRD3 agonist – qHTS of D3 Dopamine Receptor Agonist: qHTS. max activation, %. hit rate 0.58% among 410,000. D3R DiscoveRx beta-arrestin cells, luminescence, 90 min. D(3) dopamine receptor (Homo sapiens), P35462; in the data active means max activation above about 30%
#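 Agonist-mode cell screen: cells plated at 1500/well and incubated overnight at 37 °C, then exposed to library compounds for 90 min at 37 °C. Detection reagent was added for 30–60 min at room temperature, and luminescence was read.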
# RGS4 inh – Inhibitors of Regulator of G Protein Signaling (RGS) 4: qHTS; Regulator of G-protein signaling 4 (Homo sapiens), P49798; Transcreener GDP fluorescence polarization, RGS4-accelerated GTP hydrolysis; Potency, µM (titrated, usually from 114 µM), usual class: inhibitors; hit rate 0.039% among 390,000; AID 504845, 2011; active means well fitted inhibition curve with a large enough effect; inconclusive means small, poorly fitted or top-dose-only effect; inactive means no such curve, though single readings can be large or run the other way; further: nearly all actives have a fitted effect of over 75% in size
# Target sequence (P49798 whole entry, looked up): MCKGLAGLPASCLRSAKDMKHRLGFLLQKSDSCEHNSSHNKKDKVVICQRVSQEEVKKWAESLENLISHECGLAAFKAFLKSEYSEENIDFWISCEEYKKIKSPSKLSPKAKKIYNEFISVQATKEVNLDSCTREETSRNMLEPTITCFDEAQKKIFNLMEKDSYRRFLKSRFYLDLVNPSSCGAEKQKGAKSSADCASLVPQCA
#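 MLSMR compounds (23 nl, pin-transferred) preincubated 10 min at room temperature with a 500nM (2x) first reagent, then RGS4 at 900nM (2x) plus Transcreener GDP mix added; fluorescence polarization (620/688 nm) read before and after 90 min at 30 °C.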
# DRD3 antagonist – qHTS of D3 Dopamine Receptor Antagonist: qHTS; D(3) dopamine receptor (Homo sapiens), P35462; D3R cells, DiscoveRx beta-arrestin luminescence, antagonist mode; hits give low values; max response, negative = inhibition, %; hit rate 2.5% among 360,000; AID 652054, 2013; in the data active means max response below about -50%; inconclusive means no clear call, values can overlap the other calls
#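 Cells expressing the human receptor were seeded at 1500 cells/well, incubated overnight at 37 degrees C in 5% CO2, then exposed to library compounds with dopamine controls for 90 minutes at 37 degrees C before luminescent detection.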
# Akt phos inh – HTS Assay for Inhibitors of Akt Phophorylation: Primary Screen; Neuro2A IGF-stimulated pAkt S473 HTRF, 20 min; hits give low values; activity change, % for hits at 50 µM; hit rate 0.32% among 360,000; AID 651550, 2012; in the data active means activity change below about -80%; inconclusive means mostly about -51% to -80%
#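 Single-point screen (50 µM final compound) in Neuro2A cells stimulated 20 min with 6 nM IGF at 37 deg C. After lysis, Ser473-phosphorylated Akt read by HTRF (ex 330 nm, em 615/665 nm) as the 665/615 ratio.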
# PI4K2A inh – qHTS for small molecular inhibitors of PI4K2A. AID 1346378, 2018. hit rate 0.13% among 420,000. activity change, negative = inhibition, % at 76.9 µM. Phosphatidylinositol 4-kinase type 2-alpha (Homo sapiens), Q9BTU6. purified PI4K2A, ADP-Glo luminescence, 1 h; hits give low values; in the data active means activity change below about -50%; inconclusive means mostly about -30% to -49%
# Target sequence (Q9BTU6 whole entry, looked up): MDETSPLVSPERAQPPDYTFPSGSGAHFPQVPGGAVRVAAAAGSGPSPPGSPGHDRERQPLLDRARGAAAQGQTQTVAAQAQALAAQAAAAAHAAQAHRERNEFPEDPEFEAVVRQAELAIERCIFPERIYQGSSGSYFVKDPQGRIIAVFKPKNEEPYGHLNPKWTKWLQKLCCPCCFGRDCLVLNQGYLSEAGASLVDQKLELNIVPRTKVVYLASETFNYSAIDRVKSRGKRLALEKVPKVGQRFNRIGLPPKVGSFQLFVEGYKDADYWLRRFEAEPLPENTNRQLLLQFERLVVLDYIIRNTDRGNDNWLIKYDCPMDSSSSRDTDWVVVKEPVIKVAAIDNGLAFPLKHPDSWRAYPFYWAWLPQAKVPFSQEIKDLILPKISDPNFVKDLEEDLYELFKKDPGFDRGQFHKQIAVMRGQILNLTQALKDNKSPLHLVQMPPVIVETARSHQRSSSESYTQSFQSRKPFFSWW
#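 Compounds are screened against recombinant PI4K2A using PI as substrate and ATP, the latter dispensed at 300 microM. Reactions run one hour at ambient temperature before ADP-Glo detection; full inhibition defined by wells lacking enzyme.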
# LDHA block – qHTS assay for inhibitors of human lactate dehydrogenase | hit rate 0.15% among 480,000 | purified LDHA, NADH/diaphorase-resazurin fluorescence; hits give low values | AID 1347041, 2019 | activity change, % (values are at about 110 or 230 µM) | L-lactate dehydrogenase A chain (Homo sapiens), P00338; in the data active means activity change below about -30%; inconclusive means mostly about -25% to -30%
#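 Human LDH5 (2 nM) was incubated with 0.06 mM NADH and 0.2 mM pyruvate for 5 min at room temperature in Tris pH 7.4. Remaining NADH was coupled through diaphorase/resazurin, and resorufin fluorescence was read at 0 and 20 min.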
# Hits are given with their value; – = inactive; ? = inconclusive; · = no result given; ! = a repeat was not active; [ ] = remark or other dose. Only some compounds are listed: those with a hit (about 2.8% of all), similar ones and a draw of the others.
SMILES,DRD3 agonist,RGS4 inh,DRD3 antagonist,Akt phos inh,PI4K2A inh,LDHA block
O=C(NC1CCN(Cc2ccccc2)CC1)c1cccc(NS(=O)(=O)c2ccc(Br)cc2)c1,–,–,-109.0,–,–,–
Cn1c(=O)c2c(ncn2CC(=O)NC(=O)NC2CCCC2)n(C)c1=O,·,·,·,·,·,-34
CCCCn1c(SCC(=O)Nc2ccc(NC(C)=O)cc2)nc2ccccc2c1=O,–,–,–,–,–,–
Cn1c(C=O)c(-c2ccc3cc[nH]c3c2)c2ccccc21,31.3,–,–,–,–,–
Cc1ccc(CNCC2CCNCC2)s1,·,·,·,·,·,–
CCCCN(C(=O)C(=O)c1c(C)[nH]c2ccccc12)c1ccccc1,·,·,·,·,·,–
O=C(COC(=O)c1cccnc1Cl)c1ccccc1,–,–,–,–,-71,–
COc1ccc(N(CC(=O)Nc2c(C)n(C)n(-c3ccccc3)c2=O)S(=O)(=O)c2ccc(C)cc2)cc1OC,–,–,-111,–,–,–
CC(C)c1nc2sc3c(SCC(=O)NCc4ccco4)ncnc3c2c2c1CCC2,–,?,–,-95%,–,–
CCn1cc(/C=C(\NC(=O)c2ccco2)C(=O)NCCN2CCOCC2)c2ccccc21,·,·,·,·,·,–
Cn1c(N)c(C(=O)COC(=O)c2ccccc2C(=O)c2ccc(Cl)c([N+](=O)[O-])c2)c(=O)n(C)c1=O,–,–,-96.6,–,–,–
O=c1oc2ccccc2nc1/C=C(O)/C=C\c1ccccc1,–,–,-55,–,–,–
CCNc1ccc2c(cc1=O)[C@@H](NC(C)=O)CCc1cc(OC)c(OC)c(OC)c1-2,·,·,·,·,·,–
CCn1c(C)c(C(C)=O)c2cc(OCC(O)CN3CCCCC3)ccc21 (stereo not drawn),·,·,·,·,·,–
CC12CCC(C(=O)N(CCCCN3CCN(c4ccccn4)CC3)C1=O)C2(C)C (stereo not drawn),86,–,–,–,–,–
COc1ccc2oc(=O)c(-c3ccccc3)c(C)c2c1,·,·,·,·,·,–
Cc1nnc(SCC(=O)N2CCOCC2)c2ccccc12,–,–,–,-114.7%,–,–
CC(C)OC(=O)c1cc(C(=O)OC(C)C)cc([N+](=O)[O-])c1,–,·,·,·,–,·
COc1ccccc1N=c1scc(-c2ccc3c(c2)NC(=O)CO3)n1CC1CCCO1 (stereo not drawn),–,–,-75,–,–,–
Cc1cc(Cl)c(OCCCCN2CCOCC2)c(Br)c1,–,–,–,–,–,–
Cc1[nH]n(-c2ccc([N+](=O)[O-])cc2)c(=O)c1C=NCCN1CCN(C(=O)c2ccc(F)cc2)CC1,–,–,–,–,–,–
CC(C)(Oc1ccc(Cl)cc1)C(=O)NCC(c1ccco1)N1CCCCC1 (stereo not drawn),–,–,–,–,–,–
CCCOc1cc(O)c2c(=O)cc(-c3ccccc3)oc2c1,·,·,·,·,·,–
Cc1ccc(N(CC(O)CN(C)C)S(=O)(=O)c2ccccc2)cc1 (stereo not drawn),–,–[11.4 µM],–,–,–,–
CCN(CC)CCNC(=O)c1ccc(Sc2ccc(Cl)cc2)c(NC(C)=O)c1,–,–,-77,–,–,–
SMILES,DRD3 agonist,RGS4 inh,DRD3 antagonist,Akt phos inh,PI4K2A inh,LDHA block
COc1ccc(-c2ccc(CCC(=O)O)n2NC(=O)c2ccccc2Cl)cc1,·,·,·,·,·,–
COc1ccc(N2CCCC2)c(NC(=O)COc2ccccc2Cl)c1,–,–,–,–,–,–
COC(=O)C1CCCN1C(=O)C1CCCN1C(=O)CNC(=O)OCc1ccccc1 (stereo not drawn),–,–,-54,–,–,–
CC(Oc1ccc2ccc(=O)oc2c1)C(=O)N1CCc2ccccc21 (stereo not drawn),·,·,·,·,·,–
CN(C)c1nc(N)nc(-c2cccnc2)n1,–,–,–,–,–,–
CC(=O)NS(=O)(=O)c1ccc(NC(=O)c2ccc(Cl)cc2[N+](=O)[O-])cc1,–,–,–,–,–,–
CCc1ccc(NC(=O)c2ccccc2SC)cc1,30.1,–,–,–,–,–
O=C1CC2(CCCCC2)CC(=O)N1CCc1ccccc1,–,–,–,–,–,–
CC(C)(C)NCC(O)(c1ccc(Cl)cc1)c1ccc(Cl)cc1,–,–,–,–,–,–
CC(CCCN(C)C)C(Cc1ccccc1)c1ccccc1 (stereo not drawn),–,–,-69,–,–,–
CCN1CCN(Cc2ccc(NC(=O)c3cc(NC(=O)c4cc(C)on4)cc(OC)c3)cc2C(F)(F)F)CC1,–,–,?,–,–,–
CCOC(=O)C(C)Oc1ccc2c(CC)cc(=O)oc2c1C (stereo not drawn),–,–,–,–,–,–
O=C(NCCC1=CCCCC1)c1[nH]c(C(F)(F)F)nc1-c1ccccc1,112.2,·,–,–,–,–
O=S(=O)(c1cccc(Br)c1)N1CCN(c2nc3ccccc3o2)CC1,·,·,·,·,·,–
CNc1nnc(SCc2cc(C#N)ccc2F)s1,·,·,·,·,·,–
COc1c(Br)cc(Br)cc1/C=N/NC(=O)c1cccnc1,–,–,-96,–,–,–
O=C(c1ccc(Cl)cc1)C1CCCN(Cc2cnn(-c3ccccc3)c2)C1 (stereo not drawn),–,–,-71,–,–,–
COCC(=O)N1C[C@H]2CON(C)[C@H]2C[C@H]1c1cccc(-c2ccccc2OC)c1,–,·,–,–,–,-31
Cc1cccc(OCCC(=O)Nc2ccc(S(=O)(=O)N3CCCC3)cc2)c1,–,–,–,–,–,–
CC(C)C(CNC(=O)c1nn(-c2ccccc2)c(=O)c2ccccc12)N1CCOCC1 (stereo not drawn),·,·,·,·,·,–
COc1ccc(S(=O)(=O)NC2CCCCC2)cc1C(=O)N1CCCCC1,–,–,-66,–,–,–
CC(C)c1ccc(CN2CCC(C(=O)NCc3cccnc3)CC2)cc1,–,–,-83.4,–,–,–
CCOC(=O)CSc1nc(C)cc(=O)[nH]1,–,–,–,·,–,–
O=S1(=O)Nc2c(ccc3cccnc23)-c2ccccc21,–,–,-137.1,–,–,–
CC(C)(C)c1cc(C(=O)O)cc(C(C)(C)C)c1O,·,·,·,·,·,–
SMILES,DRD3 agonist,RGS4 inh,DRD3 antagonist,Akt phos inh,PI4K2A inh,LDHA block
O=C(NCCN1CCC(Cc2ccccc2)CC1)C1CCCN(S(=O)(=O)c2cnc[nH]2)C1 (stereo not drawn),–,–,-77.5,–,–,–
NC(=O)C(Sc1ccccc1)c1ccccc1 (stereo not drawn),·,·,·,·,·,–
CCCCNc1c(-c2cccc(SC3CCCCC3)c2)nc2ccc(Cl)cn12,69.4!,–,–,–,–,–
CCN(CC)CCCC(C)Nc1cc(/C=C/c2ccccc2Cl)nc2cc(Cl)ccc12 (stereo not drawn),–,·,·,·,·,–
Cc1ccccc1NC(=O)c1ccc(CN2CCc3ccccc3C2)cc1,–,–,-76,–,–,–
CSCCC(NC(=O)OCc1ccccc1)C(=O)O (stereo not drawn),–,–,–,-104%,–,–
N#CCCn1cc(C(=O)Nc2ccccc2)c(-c2cccs2)n1,·,·,·,·,·,–
CC1=C(C(=O)OCC2CCCO2)C(c2ccc(Cl)c(Cl)c2)NC(=O)N1 (stereo not drawn),–,–,–,–,–,–
Nc1cccc(C(=O)O)c1[N+](=O)[O-],·,·,·,·,·,–
CN(C)c1ccc(Nc2ccc([N+](=O)[O-])cn2)cc1,–,–,-60,–,–,–
Cc1ccc(S(=O)(=O)c2nc(-c3ccccc3)oc2NCCCN2CCOCC2)cc1,–,–[11.4 µM],-75.9,–,–,–
